A short description of assay [1]: compounds binding Alexa647 anti-His antibody – biochemical, small-molecule microarray, 635 nm fluorescence, artefact control for SMM control protein annotation, primary screen (AID 1128).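 Note: score merges feature fluorescence with signal-to-noise for each printed compound spot.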 The following applies: higher = more signal.
Assay [2] relates to Human papillomavirus type 1a E7 protein (residues 1-88). In words: HPV1a E7 small-molecule binders, primary screen, biochemical, small-molecule microarray, residues 1-88, 635 nm (AID 1129). The following applies: small-molecule microarray binding, fluorescence 635 nm; higher = more signal.
For assay [3], the target named is Focal adhesion kinase 1 (Homo sapiens) (UniProt Q05397). Nature of the assay: PTK2 protein binding on printed compound slides – biochemical, small-molecule microarray, 635/667 nm fluorescence, BSA, DTT, primary screen (AID 1130).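 Note: composite of spot emission at 667 nm and signal to noise over triplicate slides.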 The note with it: 635 nm fluorescence, higher = more signal.
Sequence of Focal adhesion kinase 1 (Homo sapiens) (Q05397 whole entry, looked up): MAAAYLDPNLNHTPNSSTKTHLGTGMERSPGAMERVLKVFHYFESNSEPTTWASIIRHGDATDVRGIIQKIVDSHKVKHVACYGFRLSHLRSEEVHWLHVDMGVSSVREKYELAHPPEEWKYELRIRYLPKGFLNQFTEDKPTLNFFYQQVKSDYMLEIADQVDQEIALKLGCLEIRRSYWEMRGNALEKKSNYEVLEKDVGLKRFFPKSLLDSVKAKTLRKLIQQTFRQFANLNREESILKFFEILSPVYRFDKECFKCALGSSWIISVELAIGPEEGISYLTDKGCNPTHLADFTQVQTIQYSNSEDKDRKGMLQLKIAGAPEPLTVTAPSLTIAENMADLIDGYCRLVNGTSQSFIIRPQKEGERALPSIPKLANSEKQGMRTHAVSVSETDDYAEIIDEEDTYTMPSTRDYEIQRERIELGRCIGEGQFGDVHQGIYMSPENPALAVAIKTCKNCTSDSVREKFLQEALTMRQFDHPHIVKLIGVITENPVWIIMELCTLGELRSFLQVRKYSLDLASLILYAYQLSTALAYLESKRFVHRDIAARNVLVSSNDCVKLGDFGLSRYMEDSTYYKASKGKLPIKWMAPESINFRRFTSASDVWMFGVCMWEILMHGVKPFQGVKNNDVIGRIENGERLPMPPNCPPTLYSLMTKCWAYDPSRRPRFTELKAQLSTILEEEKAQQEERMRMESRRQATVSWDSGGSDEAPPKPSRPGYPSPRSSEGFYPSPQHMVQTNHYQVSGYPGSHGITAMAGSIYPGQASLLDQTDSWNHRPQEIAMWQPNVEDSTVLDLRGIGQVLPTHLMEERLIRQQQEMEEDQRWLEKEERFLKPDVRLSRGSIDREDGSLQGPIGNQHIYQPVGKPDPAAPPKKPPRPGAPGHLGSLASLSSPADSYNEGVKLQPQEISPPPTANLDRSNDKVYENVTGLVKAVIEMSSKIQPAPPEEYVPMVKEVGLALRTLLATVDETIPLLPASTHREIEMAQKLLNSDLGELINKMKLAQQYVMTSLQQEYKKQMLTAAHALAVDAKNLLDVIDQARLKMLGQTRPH
Assay [4] deals with Fibrinogen (Alexa647-labelled). Nature of the assay: Alexa647-fibrinogen binding to printed small molecules – biochemical, small-molecule microarray, 635/667 nm fluorescence, artefact control for SMM control-protein annotation, profiling panel (AID 1131).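 Note: z-score merges 667 nm fluorescence with per-spot signal-to-noise over triplicate slides.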 The note with it: fibrinogen-A647 binding fluorescence, higher = more signal.
The target in assay [5] is Follistatin (Homo sapiens) (UniProt P19883). In words: FST protein binding to printed compounds – biochemical, small-molecule microarray, 635/667 nm fluorescence, primary screen (AID 1132). The note with it: 635 nm fluorescence, higher = more signal.
Sequence of Follistatin (Homo sapiens) (P19883 whole entry, looked up): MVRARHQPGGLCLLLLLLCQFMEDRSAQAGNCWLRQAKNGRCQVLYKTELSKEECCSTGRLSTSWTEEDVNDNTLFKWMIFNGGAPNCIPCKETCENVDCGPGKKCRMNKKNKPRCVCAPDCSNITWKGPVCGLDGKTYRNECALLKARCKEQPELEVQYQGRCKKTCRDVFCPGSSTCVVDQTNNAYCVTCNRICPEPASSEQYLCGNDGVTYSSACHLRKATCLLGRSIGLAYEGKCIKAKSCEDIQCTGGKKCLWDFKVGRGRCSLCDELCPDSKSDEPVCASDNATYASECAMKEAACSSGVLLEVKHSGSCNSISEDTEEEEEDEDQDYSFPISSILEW
For assay [6], the target named is Fibroblast growth factor 2 (Homo sapiens) (UniProt P09038). In words: basic fibroblast growth factor binding to printed compounds – biochemical, small-molecule microarray, 635/667 nm fluorescence, primary screen (AID 1133). The note with it: FGF2, fluorescence 635/667, higher = more signal.
Sequence of Fibroblast growth factor 2 (Homo sapiens) (P09038 whole entry, looked up): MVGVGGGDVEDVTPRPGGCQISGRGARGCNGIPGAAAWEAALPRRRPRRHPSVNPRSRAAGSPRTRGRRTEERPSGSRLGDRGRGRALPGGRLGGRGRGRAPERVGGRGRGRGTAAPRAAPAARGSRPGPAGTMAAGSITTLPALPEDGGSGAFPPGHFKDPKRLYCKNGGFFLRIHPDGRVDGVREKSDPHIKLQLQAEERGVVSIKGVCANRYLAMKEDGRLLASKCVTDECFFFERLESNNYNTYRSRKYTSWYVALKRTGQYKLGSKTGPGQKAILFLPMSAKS
A short description of assay [7]: JC-1 mitochondrial potential readout, lung cancer cells – cell-based, A549, JC-1 fluorescence, basal, 24 h, 100 nL, profiling panel (AID 1138).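 Note: A549 lung adenocarcinoma cells under basal conditions with no added stimulus; test concentration not given here.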 The note with it: higher = more signal.
A further assay concerns Lefty1. Nature of the assay: Lefty1 protein binding to printed compounds – biochemical, small-molecule microarray, 635/667 nm fluorescence, primary screen (AID 1139). The following applies: fluorescence 635/667, higher = more signal.
Assay [8] has as its system wheat germ agglutinin (Triticum aestivum), Alexa647-labelled. In words: Alexa647-WGA lectin binding to printed small molecules – biochemical, small-molecule microarray, 635/667 nm fluorescence, artefact control for SMM control-protein annotation, profiling panel (AID 1140).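 Note: score merges 667 nm feature emission with signal to noise over triplicate slides.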 The following applies: WGA-A647 binding, 635 nm fluorescence, higher = more signal.
Assay [9] concerns the target Luciferin 4-monooxygenase (Photinus pyralis) (UniProt P08659). Nature of the assay: inhibition of purified Photinus pyralis luciferase – biochemical, luminescence, purified enzyme, 2006 set, primary screen (AID 1141).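 Note: cell-free assay with purified firefly luciferase at 100 ng per well in PBS; test concentration not given here.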 The following applies: purified firefly luciferase, SteadyGlo luminescence, 30 min; higher = more signal, called active from +8 up or from −8 down.
Assay [10] has as its system Wnt5a (protein binding on small-molecule microarray). Nature of the assay: small molecules binding Wnt5a protein – biophysical, small-molecule microarray, 635/667 nm fluorescence, primary screen (AID 1142).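 Note: fluorescence read at 667 nm with signal to noise per printed feature.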 The following applies: 635 nm fluorescence, higher = more signal.
Assay [11] is described as follows: ATP-based viability of Huh7 replicon cells – cell-based, CellTiter-Glo luminescence, basal, 48 h, cytotoxicity control for HCV replication inhibitor project, primary screen (AID 1143).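 Note: Huh7 hepatoma cells carrying a hepatitis C replication reporter with no stimulus; test concentration not given here.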 The note with it: higher = more signal, called active from +8 up or from −8 down. In general terms: A replicon is a self-replicating genome or part of one, used to study replication in cells.

The nature of assay [12]: Pseudomonas biofilm growth suppression – PAO1 strain, BacTiter-Glo luminescence, LB-PBS, primary screen (AID 1144). The following applies: P. aeruginosa PAO1 biofilm, 12 h, higher = more signal.
Assay [13] can be described thus: basal CRE-LacZ reporter activity in PC12 – cell-based, unstimulated, primary screen (AID 1145). The following applies: no forskolin, luminescence, 4.5 h, higher = more signal, called active from +8 up or from −8 down.
Assay [14] in a line: forskolin-driven CRE-LacZ activity in PC12 – cell-based, CRE-LacZ reporter, forskolin-stimulated, primary screen (AID 1146).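 Note: PC12 cells with 6xCRE LacZ reporter stimulated by forskolin 10 µM; beta-galactosidase reporter signal reflecting CREB driven transcription.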 The following applies: luminescence, 4.5 h, higher = more signal, called active from +8 up or from −8 down.
For assay [15], the target named is Streptavidin (Streptomyces avidinii) (UniProt P22629). Nature of the assay: compounds binding control protein streptavidin – biophysical, small-molecule microarray, 635/667 nm fluorescence, artefact control for SMM compound annotation, primary screen (AID 1147).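 Note: signal reflects streptavidin binding to arrayed compounds as a control protein.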 The note with it: higher = more signal.
Sequence of Streptavidin (Streptomyces avidinii) (P22629 whole entry, looked up): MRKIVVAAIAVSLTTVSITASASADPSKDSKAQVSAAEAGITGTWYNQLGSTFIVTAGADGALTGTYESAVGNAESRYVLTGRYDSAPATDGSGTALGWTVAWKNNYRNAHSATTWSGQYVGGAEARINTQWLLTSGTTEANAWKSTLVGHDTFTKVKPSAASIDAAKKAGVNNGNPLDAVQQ
Assay [16] in a line: probe aInhba binding on compound microarray – biochemical, small-molecule microarray, 635/667 nm fluorescence, primary screen (AID 1148).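 Note: score merges 667nm spot fluorescence with signal-to-noise for antibody binding to printed compounds.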 The following applies: higher = more signal.
Assay [17] addresses Torsin-1A (Homo sapiens) (UniProt O14656). In words: TOR1A wild-type binding on microarray – cell lysate, small-molecule microarray, lysate, 635/667 nm, primary screen (AID 1149). The note with it: COS7 hTOR1A-WT lysate, 635 nm fluorescence, higher = more signal.
Assay [18] shares this target. In words: torsin A mutant lysate binding on microarrays – cell lysate, small-molecule microarray, COS7 lysate, 635/667 nm fluorescence, primary screen (AID 1150).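 Note: score pools 667 nm emission and signal to noise measuring lysate protein binding.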 The following applies: COS7 hTOR1A mutant lysate, 635 nm fluorescence, higher = more signal.
Assay [19] has as its system Sonic hedgehog protein (Shh). Nature of the assay: Sonic hedgehog microarray binding compounds – biochemical, small-molecule microarray, 635/667 nm fluorescence, primary screen (AID 1151).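 Note: Shh protein binding to compounds spotted on small-molecule microarray slides; score combines spot fluorescence intensity with signal-to-noise across triplicate slides.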 The following applies: 635 nm fluorescence, higher = more signal.

Active and inactive are the calls of the source. Unless noted, the rule behind the calls is not given here.

Sequence of Torsin-1A (Homo sapiens) (O14656 whole entry, looked up): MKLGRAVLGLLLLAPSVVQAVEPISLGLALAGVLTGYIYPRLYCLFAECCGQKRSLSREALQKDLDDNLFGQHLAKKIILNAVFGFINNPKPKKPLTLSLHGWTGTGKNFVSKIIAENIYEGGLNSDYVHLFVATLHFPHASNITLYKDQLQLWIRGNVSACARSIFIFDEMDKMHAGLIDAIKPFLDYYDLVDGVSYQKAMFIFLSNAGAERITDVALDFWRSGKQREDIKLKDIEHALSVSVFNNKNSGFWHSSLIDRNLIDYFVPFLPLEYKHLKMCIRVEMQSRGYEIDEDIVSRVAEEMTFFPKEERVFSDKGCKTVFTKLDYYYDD
Sequence of Luciferin 4-monooxygenase (Photinus pyralis) (P08659 whole entry, looked up): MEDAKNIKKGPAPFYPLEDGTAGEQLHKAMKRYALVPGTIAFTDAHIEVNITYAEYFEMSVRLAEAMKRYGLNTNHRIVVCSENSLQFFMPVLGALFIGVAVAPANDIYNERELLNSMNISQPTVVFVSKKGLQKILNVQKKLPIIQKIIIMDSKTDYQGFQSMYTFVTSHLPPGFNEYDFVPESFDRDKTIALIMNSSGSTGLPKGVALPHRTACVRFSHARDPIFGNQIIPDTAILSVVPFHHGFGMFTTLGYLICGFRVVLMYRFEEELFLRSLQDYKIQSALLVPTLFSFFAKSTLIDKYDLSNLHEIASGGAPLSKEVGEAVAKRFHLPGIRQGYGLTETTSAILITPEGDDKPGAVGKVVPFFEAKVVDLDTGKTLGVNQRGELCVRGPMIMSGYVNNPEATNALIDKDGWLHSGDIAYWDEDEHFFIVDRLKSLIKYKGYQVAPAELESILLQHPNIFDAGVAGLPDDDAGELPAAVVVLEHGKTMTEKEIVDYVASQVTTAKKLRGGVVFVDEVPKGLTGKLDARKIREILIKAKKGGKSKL

For the compound `CCOC(=O)C[C@H]1[C@H](OC(=O)c2ccc(-c3ccccc3)cc2)[C@@H](NC(=O)Cc2ccc(OC)cc2)c2cc(OCCCO)ccc2N1C(=O)c1ccccc1`, the composite z-score in assay [1] was 0.0013; in assay [2], -0.483; in [3] it was 0.0865; in [4], 0.44; in assay [5], 0.349; in [6], 0.0164. For the same compound, the composite z-score in the assay with Lefty1 was 0.299; in assay [8] it was 0.241; in [10] it was 0.118; in assay [15], -0.0322; in assay [16] it was -0.0645; with Torsin-1A (Homo sapiens) [17] it was -0.36. Also, the composite z-score in the assay with Torsin-1A (Homo sapiens) [18] came out at 0.023; in assay [19] it was 0.265. The z-score in assay [7] is 0.188; in assay [9], 0.785 (inactive); in assay [11] it was -1.02 (inactive); in assay [12], 0.338 (inactive); in assay [13], -0.505 (inactive); in assay [14], -0.15 (inactive).
As to `COc1ccc(C#Cc2ccc3c(c2)[C@]2(C(=O)N3)[C@H](C(=O)Nc3nc4ccccc4s3)[C@H]3C(=O)O[C@H](c4ccccc4)[C@H](c4ccccc4)N3[C@@H]2c2ccc(O)cc2)cc1`, the composite z-score in assay [1] was 0.973; in assay [2], 1.24; in assay [3] it was 0.289; in assay [4], 0.997; in assay [5] it was 1.38; in [6], 0.882. Besides, the composite z-score in the assay with Lefty1 turned out to be 1.72; in assay [8], 1.18; in assay [10] it was 0.823; in assay [15], 2.25; in [16], 1.43; in the assay with Torsin-1A (Homo sapiens) [17] it was 1.41. Besides, the composite z-score is 0.903 in the assay with Torsin-1A (Homo sapiens) [18] and 2.02 in assay [19]. The z-score in assay [7] was -2.22; in assay [9] it was 0.0616 (inactive); in [11], -1.3 (inactive); in assay [12] it was -0.782 (inactive); in [13], 0.0653 (inactive); in assay [14], -0.0135 (inactive).
Take `COCCCNC(=O)[C@@H]1c2ccccc2C(=O)N(Cc2ccccc2Cl)[C@H]1c1ccc(CO)cc1`: the composite z-score in [1] worked out at 3.19; in assay [2], 1.17; in [3] it was 0.36; in assay [4], 0.381; in [5], 1.33; in assay [6], 1.04. Besides, the composite z-score in the assay with Lefty1 was 0.753; in [8], -0.0431; in [10], -0.0355; in assay [15] it was 0.128; in assay [16] it was 0.326; in the assay with Torsin-1A (Homo sapiens) [17] it was 0.494. Besides, the figures for the composite z-score (with Torsin-1A (Homo sapiens) [18]; in assay [19]) were 0.857 and 0.861, respectively. Also, the z-score in assay [7] was 2.35; in [9], -1.27 (inactive); in assay [11], -0.0743 (inactive); in assay [12], 0.66 (inactive); in assay [13], -0.179 (inactive); in assay [14], -0.268 (inactive).
As to `CO[C@H]1O[C@H](CO)[C@@H](OC(=O)Nc2ccc(Oc3ccccc3)cc2)[C@H](OC(=O)Nc2ccc3c(c2)OCO3)[C@H]1OC(=O)Nc1ccc2c(c1)OCO2`, the composite z-score in [1] is 1.83; in assay [2] it was 1.2; in assay [3] it was 1.29; in assay [4], 0.933; in [5], 1.34; in assay [6], 0.957. Besides, the composite z-score in the assay on Lefty1 came to 1.05; in assay [8] it was 1.18; in [10], 0.636; in [15], 0.412; in assay [16], 0.443; in the assay with Torsin-1A (Homo sapiens) [17], 0.387. For the same compound, the composite z-score is 0.661 in the assay with Torsin-1A (Homo sapiens) [18] and 1.41 in [19]. Besides, the z-score is -0.249 in assay [7]; -6.84 (inactive) in assay [9]; -1.48 (inactive) in [11]; -0.822 (inactive) in [12]; 1.09 (inactive) in [13]; -0.922 (inactive) in assay [14].
`CC(C)C(CO)N1C(=O)[C@@H]2C3C(=O)OCCC/C=C\[C@H]3OC23C=CCN(CCN2CCOCC2)C(=O)[C@@H]13` (stereo not given in full): the composite z-score in [1] was -0.92; in assay [2] it was -1.54; in [3], -0.0582; in assay [4], -0.0904; in assay [5] it was 0.113; in assay [6], 0.164. Further, the composite z-score with Lefty1 was 0.579; in assay [8], -1.24; in [10], 0.0992; in [15] it was -0.578; in [16] it was -0.251; with Torsin-1A (Homo sapiens) [17], -0.111. Further, the results for the composite z-score (with Torsin-1A (Homo sapiens) [18]; in [19]) were -0.184 and 0.856, respectively. The z-score in [7] was -0.835; in [9] it was -0.519 (inactive); in assay [11], 0.39 (inactive); in assay [12], 0.723 (inactive); in assay [13], -0.212 (inactive); in assay [14], -0.0271 (inactive).
For `COc1ccc(C(=O)Nc2ccc(CN3C(=O)[C@]4(O[C@H](CCO)[C@@H]([Si](C)(C)c5ccc(OC)cc5)[C@@H]4C)c4ccccc43)cc2)cc1`, the composite z-score in assay [1] worked out at 0.215; in [2], 1.06; in [3] it was 0.246; in [4], 0.599; in [5], 0.995; in assay [6], 0.894. In addition, the composite z-score in the assay on Lefty1 was found to be 1.36; in assay [8], 0.526; in [10], 0.406; in [15] it was 0.566; in assay [16], 0.0014; with Torsin-1A (Homo sapiens) [17], 0.108. Also, the composite z-score in the assay with Torsin-1A (Homo sapiens) [18] was 0.165; in assay [19], 1.48. The z-score in [7] was -1.41; in assay [9], 0.362 (inactive); in [11], -7.95 (inactive); in assay [12], -0.925 (inactive); in assay [13], 8.84 (active); in [14] it was -1.89 (inactive).

The record behind these values is PubChem BioAssay.
